Laboratory results published in PubChem BioAssay AID1851 (National Center for Advancing Translational Sciences (NCATS), 2009).
Hit rate of the full screen: of about 16,000 compounds, about 5,100 (32%) were called active. Another 25% or so got no clear call; they are omitted. This is one part of the list. Values without a mark were called inactive. Calls come from the whole dose curve; as a rule, active = well fitted curve in the direction sought with a large enough effect; inconclusive = small, poorly fitted or top-dose-only effect, or effect the other way; inactive = no such curve, though single readings can be large or run the other way.

Target: Cytochrome P450 3A4 (Homo sapiens) (UniProt P08684)
Sequence (P08684 whole entry, looked up): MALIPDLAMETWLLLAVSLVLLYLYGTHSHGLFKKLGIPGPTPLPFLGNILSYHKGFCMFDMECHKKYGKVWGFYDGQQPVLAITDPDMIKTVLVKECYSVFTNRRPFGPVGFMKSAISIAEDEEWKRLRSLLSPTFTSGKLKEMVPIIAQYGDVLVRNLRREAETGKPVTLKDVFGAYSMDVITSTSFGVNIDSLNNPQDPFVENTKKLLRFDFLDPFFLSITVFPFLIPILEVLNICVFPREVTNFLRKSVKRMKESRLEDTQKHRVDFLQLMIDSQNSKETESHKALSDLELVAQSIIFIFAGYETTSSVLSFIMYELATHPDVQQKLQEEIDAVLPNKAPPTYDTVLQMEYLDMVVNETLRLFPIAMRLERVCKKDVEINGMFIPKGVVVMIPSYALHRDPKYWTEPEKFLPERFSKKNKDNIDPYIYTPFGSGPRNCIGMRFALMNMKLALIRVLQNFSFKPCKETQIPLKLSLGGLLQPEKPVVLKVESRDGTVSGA
Assay: Cytochrome panel assay with activity outcomes
Details: recombinant CYP, pro-luciferin dealkylation, luminescence, p450-cyp3a4; series mostly up to 57.1 µM
% is set by controls: 0 for no effect and ±100 for the full control effect.

Row | SMILES | AC50 | activity, negative = inhibition
1 | O=C(O)CSc1ccn(Cc2ccccc2)c1 |  | -1.15% [at 11.4 µM]
2 | CCCC(=O)Nc1nc(C(=O)OCC)cs1 | inactive | 
3 | O=C(O)/C=C1\NC(=O)c2ccccc21 | inactive | 
4 | O=C(Nc1ccccc1)N1CCCC2(CCN(C(=O)c3cc(C(F)(F)F)cc(C(F)(F)F)c3)CC2)C1 | 15.8 µM (active) | 
5 | O=C(O)CNc1ccc(C(=O)O)cc1 |  | -7.89% [at 11.4 µM]
6 | Clc1ccccc1-c1nc(NCc2cccnc2)c2ccccc2n1 | 2.51 µM (active) | 
7 | COc1ccccc1OC[C@H](O)COC(N)=O |  | -11% [at 25.6 µM]
8 | CC1CCN(C(=O)C2CCN(S(=O)(=O)c3cccc4nonc34)CC2)CC1 | inactive | 
9 | N#Cc1cccc(-c2ccc3ncnc(NC4CCNCC4)c3c2)c1 | inactive | 
10 | CCCCn1c(NCc2ccccc2NS(=O)(=O)c2ccc(C)cc2)nc2ccccc21 | 3.55 µM (active) | 
11 | C[N+](C)(C)CCOC(N)=O | inactive | 
12 | CCN(CC)c1ccc(/C=C/c2nc3ccccc3s2)cc1 | 11.2 µM (active) | 
13 | COc1cc(S(C)=O)ccc1-c1nc2ncccc2[nH]1 (stereo unspecified) | inactive | 
14 | C=CCn1c(=O)c2c(nc(Br)n2Cc2ccccc2Cl)n(C)c1=O | 0.794 µM (active) | 
15 | Nc1ccc(S(=O)(=O)Nc2nccs2)cc1 |  | -15.7% [at 25.6 µM]
16 | COc1ccc(CNc2ncncc2-c2ccccc2CN(C)C)c(OC)c1 | 0.398 µM (active) | 
17 | CCSc1nnc(NC(=O)COc2ccc3ccccc3c2)s1 |  | -4.8% [at 2.29 µM]
18 | CCOC(=O)N1CCN(c2c(-c3ccccc3)c3cc(Cl)ccc3[nH]c2=O)CC1 | inactive | 
19 | CCC(=O)Nc1ccccc1C(=O)OCC(=O)c1ccccc1 | inactive | 
20 | CN(C)S(=O)(=O)Oc1ccccc1C(=O)Nc1cccc(C(F)(F)F)c1 | 11.2 µM (active) | 
21 | Cc1ccc(NCC(=O)N/N=C/c2ccc(OC(=O)c3ccco3)cc2)cc1 | 17.8 µM (active) | 
22 | Cc1ccc(C)c(-c2cc(C(=O)NCc3cccs3)c3ccccc3n2)c1 | 1.41 µM (active) | 
23 | CCNC(=O)c1ccc(-n2nc(C)cc2-c2ccccc2)cc1 | inactive | 
24 | CN(C)c1ncc2nc(-c3ccc(F)cc3)c(=O)n(CCC#N)c2n1 | inactive | 

Row | SMILES | AC50 | activity, negative = inhibition
25 | CC1(C)Oc2ccc(NC(=O)c3ccco3)cc2O1 | inactive | 
26 | O=C(NCc1ccco1)c1cc(C(=O)C2CC2)c[nH]1 | inactive | 
27 | Cc1cc(C)c(NC(=O)CSc2nnc(Cc3cccn3C)n2-c2ccc(F)cc2)c(C)c1 | 1.58 µM (active) | 
28 | COc1ccc(O[C@H]2C=C[C@@H](c3ccccc3)O[C@H]2CO/N=C\C[C@@H]2C=C[C@H](OC(C)=O)[C@H](COC(C)=O)O2)cc1 | 3.98 µM (active) | 
29 | O=C(Cc1ccc(Br)cc1)Nc1ccccc1Sc1ccccc1 | 6.31 µM (active) | 
30 | O=S(=O)(c1cnccc1N1CCN(CCO)CC1)N1CCCC1 | 3.98 µM (active) | 
31 | CNc1nc(C)cc(C)c1S(=O)(=O)c1ccc(Cl)cc1 | 4.47 µM (active) | 
32 | NC1=NC2(CCCCC2)N=C(Nc2ccc(F)cc2F)N1 | inactive | 
33 | OC[C@H]1NC[C@H](O)[C@@H](O)[C@H]1O | inactive | 
34 | Cc1ccc([N+](=O)[O-])cc1NC(=S)NC(=O)C(C)(C)C | inactive | 
35 | COc1ccc(C2C(=O)N(CCc3ccccc3)CC(=O)N2C2CCCC2)cc1 (stereo unspecified) | 6.31 µM (active) | 
36 | CC(NC(=O)CSc1nc(=O)cc(N)n1CCc1ccccc1)c1ccccc1 (stereo unspecified) | 0.178 µM (active) | 
37 | Cc1ccccc1Oc1ncnc2sccc12 | inactive | 
38 | O=C(O)CN=C1NC2(CCCC2)Cc2ccccc21 | inactive | 
39 | O=C(Nc1ccccc1)N1CCSc2cc(Cl)ccc21 | inactive | 
40 | CCOC(=O)c1c(C)c(C(=O)N2CCN(C(=O)c3ccco3)CC2)c(C)n1C | inactive | 
41 | O=C(O)CSCCc1ccccc1 |  | 0.346% [at 11.4 µM]
42 | COC(=O)COc1cccc(NC(=O)c2ccc(C)cc2)c1 | 17.8 µM (active) | 
43 | COc1ccc(OC)c(NC(=O)CC(Cc2ccccc2OC)C(=O)O)c1 (stereo unspecified) | inactive | 
44 | COc1ccc(C(=O)n2c(SC)nc3cc4c(cc32)OCCO4)cc1 |  | -12% [at 2.29 µM]
45 | CCCc1nnc(NC(=O)Cn2cnc3ccccc3c2=O)s1 | inactive | 
46 | Cc1cnc(NC(=O)CSc2ccc(Cl)cc2)s1 | 15.8 µM (active) | 
47 | O=C(O)c1c(-c2c3ccc(=O)cc-3oc3cc(O)ccc23)cc2ccccc2c1-c1ccccc1 |  | -8.67% [at 11.4 µM]
48 | c1ccc(CNc2nc(-c3ccoc3)nc3ccccc23)cc1 | 12.6 µM (active) | 

Row | SMILES | AC50 | activity, negative = inhibition
49 | COc1ccc(C(=O)N2CCC[C@@]3(CCN(c4cccc(-c5ccccc5)c4)C3)C2)cc1 | 3.16 µM (active) | 
50 | Cc1ccc(C(c2nnnn2C2CCCC2)N2CCN3CCCC3C2)cc1 (stereo unspecified) | 14.1 µM (active) | 
51 | CC(=O)NCCNc1ncncc1-c1ccccc1C | 2.51 µM (active) | 
52 | NC(=O)N1c2ccccc2C=Cc2ccccc21 | inactive | 
53 | COc1ccc(-n2c(=O)c(-c3cn(C)c4ccccc34)nc3cnc(OC)nc32)cc1 | 1.58 µM (active) | 
54 | COc1nccc(-c2c(-c3ccc(F)cc3)ncn2C2CCC(O)CC2)n1 (stereo unspecified) | inactive | 
55 | COc1cnc(SCc2ccc(Cl)cc2)nc1Cl | inactive | 
56 | O=C(CS(=O)c1cccc(Cl)c1)Nc1ccccc1Cl (stereo unspecified) | 14.1 µM (active) | 
57 | CCCNC(=S)Nc1ccc(Br)cc1 | inactive | 
58 | O=C(O)c1cc2cc(Cl)ccc2oc1=O | inactive | 
59 | COc1ccc(CNc2ccnc(-c3cccc(C#N)c3)n2)c(OC)c1 | 2 µM (active) | 
60 | O=C(N[C@@]1(C(=O)O)C[C@@H]1c1ccccc1)c1ccccc1 |  | -6.56% [at 11.4 µM]
61 | COc1ccccc1CNc1cc(-c2cccc(NS(C)(=O)=O)c2)ncn1 | 5.01 µM (active) | 
62 | O=C(CSC1=NCCS1)N1CCN(c2ccc(Cl)cc2)CC1 | 15.8 µM (active) | 
63 | N#CCCn1c(=O)c(-c2cccc(C#N)c2)nc2cnc(Oc3ccccc3)nc21 | inactive | 
64 | CCN(CC)c1ncnc2c1sc1nc(C)cc(C)c12 | 12.6 µM (active) | 
65 | CC1=CC(=O)C=CC1(C)C(Cl)(Cl)Cl (stereo unspecified) |  | 2.38% [at 2.29 µM]
66 | COc1cccc(NC(=O)c2cc(-c3cccnc3)nc3c(Cl)cccc23)c1 | 2.24 µM (active) | 
67 | c1ccc(CNc2ccnc(-c3cccnc3)n2)cc1 | 0.631 µM (active) | 
68 | CCCS(=O)(=O)N1CCCC(C(=O)NCCCN2CCN(c3cccc(Cl)c3)CC2)C1 (stereo unspecified) | inactive | 
69 | NC(N)=NC[C@@H]1COC2(CCCCC2)O1 |  | -1.52% [at 25.6 µM]
70 | COc1cccc(Cn2c(=O)cnc3cnc(Oc4cccc(Cl)c4)nc32)c1 | 5.01 µM (active) | 
71 | Cc1oc(=O)c(NC(=O)c2ccccc2)cc1C(=O)c1ccccc1 | 7.94 µM (active) | 
